Results published in PubChem BioAssay (NCI).
This is part of a sample that, as a whole, favours compounds with a hit. Of some 83,000 tested, about 20% had one in any assay.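 Values shown are percent growth following 48 h exposure of cells in 96-well plates to a single concentration of compound; below 10 was considered active.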 Calls of active or inactive are those of the source.

What was measured:
Test in all cases: NCI-60 one-dose screen, 48 h (100 = growth as untreated, 0 = no growth, -100 = all killed)
Conditions in all cases: 10 µM unless noted
[1] = tested on: DU-145 prostate
[2] = tested on: MALME-3M melanoma
[3] = tested on: MDA-MB-231 breast
[4] = tested on: RXF 393 renal
[5] = tested on: SF-268 CNS
[6] = tested on: SF-295 CNS
[7] = tested on: SF-539 CNS
[8] = tested on: UACC-257 melanoma
[9] = tested on: M14 melanoma
[10] = tested on: HCT-15 colon
[11] = tested on: HT29 colon
[12] = tested on: SNB-75 CNS
[13] = tested on: SNB-19 CNS
[14] = tested on: PC-3 prostate
[15] = tested on: SK-MEL-5 melanoma
[16] = tested on: UACC-62 melanoma
[17] = tested on: LOX IMVI melanoma
[18] = tested on: SK-MEL-28 melanoma
[19] = tested on: U251 CNS

Measured: growth

CCOC(=O)Oc1c(OC)cc(C(=O)O[C@@H]2C[C@@H]3CN4CCc5c([nH]c6cc(OC)ccc56)[C@H]4C[C@@H]3[C@H](C(=O)OC)[C@H]2OC)cc1OC
inactive: [1] 81.5% | [2] 58.9% | [3] 43.2% | [4] 89.8% | [5] 75.2% | [6] 74.3% | [7] 79.9% | [8] 94% | [9] 72.1% | [10] 44.1% | [11] 36.7% | [12] 91.1% | [13] 75.5% | [14] 35% | [15] 86.1% | [16] 87.8% | [17] 14.4% | [18] 83.2%

NC(=O)c1ccc[n+](CC(=O)N2CCN(c3cc4c(cc3F)c(=O)c(C(=O)O)cn4C3CC3)CC2)c1
active: [2] 6.59%
inactive: [1] 96.4% | [3] 99.8% | [5] 76.7% | [6] 108% | [7] 88.6% | [8] 89.4% | [9] 76.4% | [10] 81.8% | [11] 99.3% | [12] 88.2% | [13] 92.6% | [19] 88.4% | [14] 88.9% | [15] 93.7% | [16] 59.2% | [17] 43% | [18] 75.8%

Nc1nc(SN=Nc2ccc(S(N)(=O)=O)cc2)c2[nH]cnc2n1
active: [4] -6.34% | [8] 8.28% | [11] 9.84% | [12] 5.46% | [17] -9.46%
inactive: [1] 15% | [2] 24.6% | [3] 16.9% | [5] 19.8% | [6] 12.6% | [7] 14.9% | [9] 11.1% | [10] 12.6% | [13] 103% | [19] 42.7% | [14] 23.8% | [15] 46.7% | [18] 15.6%

CCCOc1nc(SCCC)nc2c1cnn2-c1ccccc1
inactive: [1] 110% | [2] 119% | [3] 105% | [5] 87.7% | [6] 108% | [7] 98.4% | [8] 113% | [9] 109% | [10] 108% | [11] 83.1% | [12] 98.6% | [13] 103% | [14] 102% | [15] 106% | [17] 110% | [18] 122%

O=C1OC(=O)C2C1CC=CC2c1ccccc1 (stereo not given)
inactive: [1] 94% | [2] 78.8% | [3] 93.7% | [4] 102% | [5] 91.1% | [6] 95.8% | [7] 88.3% | [8] 107% | [9] 97.4% | [10] 105% | [11] 86.3% | [12] 83.7% | [13] 93.7% | [19] 87.8% | [14] 73.1% | [15] 98.6% | [16] 94.4% | [17] 71.7% | [18] 91.8%

CCN(CCNc1cc(OC)cc2cccnc12)CCc1ccccc1
inactive: [1] 101% | [2] 108% | [3] 70.7% | [5] 84% | [6] 83.5% | [7] 97.6% | [8] 77.8% | [9] 93.4% | [10] 73.1% | [11] 70% | [12] 83.7% | [13] 98.1% | [19] 101% | [14] 87.5% | [16] 99.8% | [17] 86.5% | [18] 102%

O=C(Nc1ccccc1)Oc1ccccc1-c1ccccc1
inactive: [1] 105% | [2] 95% | [3] 109% | [5] 96.2% | [6] 97.4% | [7] 105% | [8] 80.8% | [9] 85.2% | [10] 102% | [11] 96.5% | [12] 75.5% | [13] 99.5% | [14] 80.4% | [15] 97.9% | [16] 93.2% | [17] 95.2% | [18] 107%

Clc1nc(Nc2ccccc2)nc(Nc2ccccc2)n1
inactive: [1] 101% | [2] 111% | [3] 88.8% | [4] 117% | [5] 103% | [6] 100% | [7] 100% | [8] 130% | [9] 118% | [10] 100% | [11] 116% | [12] 105% | [13] 104% | [19] 110% | [14] 99.5% | [15] 99.8% | [16] 96.3% | [17] 94.1% | [18] 112%

Cn1ncc2c(Nc3ccccc3Cl)nc(Cl)nc21
inactive: [1] 139% | [2] 122% | [3] 87% | [5] 114% | [6] 103% | [7] 102% | [8] 128% | [9] 124% | [10] 98.4% | [11] 96.2% | [12] 78.6% | [19] 112% | [14] 109% | [15] 107% | [16] 87.1% | [17] 104%

COc1ccc(/C=C/C(=O)c2ccc(Nc3ncnc4ccccc34)cc2)cc1OC
inactive: [1] 83.1% | [2] 101% | [3] 72.1% | [5] 68.1% | [6] 79.6% | [7] 98.1% | [8] 98.6% | [9] 64.7% | [10] 75.9% | [11] 13.9% | [12] 92.2% | [13] 79.1% | [19] 54.1% | [14] 65.4% | [15] 91.9% | [16] 87.1% | [17] 44.2% | [18] 98.1%

COc1cc2nc(-c3ccc(C#N)cc3)[nH]c(=O)c2cc1OC
inactive: [1] 105% | [2] 263% | [3] 94% | [5] 100% | [6] 95.9% | [7] 101% | [9] 87.7% | [10] 107% | [11] 113% | [12] 109% | [13] 98.9% | [19] 100% | [14] 105% | [15] 96.8% | [17] 90.8% | [18] 102%
active: [8] -1.56%

COc1ccc(/C=C/c2n[nH]c3ccc(N4CCOC4=O)cc23)cc1
inactive: [1] 14.7% | [2] 59.9% | [3] 14.6% | [5] 13% | [6] 32.8% | [8] 38.4% | [9] 26.9% | [10] 10.1% | [13] 18.2% | [19] 15.9% | [14] 18.5% | [16] 16.5% | [18] 33.5%
active: [7] -1.43% | [11] -18.6% | [12] -11.1% | [17] 1.88%

O=C(O)c1cn(C2CC2)c2cc(N3CCN(C(=O)C[n+]4cccc5ccccc54)CC3)c(F)cc2c1=O
inactive: [1] 91.7% | [3] 99.8% | [5] 68.2% | [6] 107% | [7] 69.1% | [8] 82.3% | [9] 64.8% | [10] 55% | [11] 78.7% | [12] 75.1% | [13] 83.8% | [19] 64.4% | [14] 77.1% | [15] 94.6% | [16] 42.7% | [17] 20.7% | [18] 56.8%
active: [2] -41.7%

Cc1ccc(C(c2c(O)c3cc(Br)ccc3[nH]c2=O)c2c(O)c3cc(Br)ccc3[nH]c2=O)cc1
inactive: [1] 102% | [2] 91% | [3] 70.5% | [5] 87.1% | [6] 75.6% | [7] 91.2% | [8] 98.3% | [9] 93.3% | [10] 79.1% | [11] 97.5% | [12] 83.7% | [13] 93% | [19] 83.7% | [15] 73.3% | [17] 84.1%

CC1=CC[C@@H]2CC[C@]3(C)[C@H](CC[C@@H]4[C@@]5(C)CCCNC(C)(C)[C@@H]5CC[C@]43C)[C@H]2[C@@H]1C
inactive: [5] 40.2% | [7] 77.5% | [8] 76.7% | [9] 15.5% | [12] 76.5% | [13] 18.1% | [14] 27.7% | [15] 89.9% | [16] 92.4% | [18] 63.7%
active: [1] -7.26% | [2] 3.21% | [3] -7.94% | [6] -35.2% | [10] -57.8% | [11] -55.2% | [19] -90.8% | [17] -100%

C=C(C)[C@@H]1CC[C@]2(C(=O)NCCCN(CCC#N)CCC#N)CC[C@]3(C)[C@H](CC[C@@H]4[C@@]5(C)CCC(=O)C(C)(C)[C@@H]5CC[C@]43C)[C@@H]12
inactive: [1] 105% | [2] 105% | [3] 103% | [5] 94.6% | [6] 99.8% | [7] 94.2% | [8] 91.4% | [9] 99% | [10] 101% | [11] 99.1% | [12] 92% | [13] 98.9% | [19] 94.1% | [14] 94.4% | [15] 102% | [16] 99.6% | [17] 101% | [18] 107%

Cn1c2c(Cl)c(Cl)ccc2c2cc(N)[nH]c(=O)c21
inactive: [1] 84.2% | [2] 102% | [3] 68.5% | [5] 80.9% | [6] 53.7% | [7] 82.8% | [8] 97.9% | [9] 97.8% | [10] 97.1% | [11] 92.8% | [12] 77.7% | [13] 98.4% | [19] 93.8% | [16] 87.2% | [17] 76.1% | [18] 103%
